Measured values reported in PubChem BioAssay (EPA / NIEHS).
Activity calls are given as the source filed them. The calls were made as follows: active = hit-call score of the fitted dose curve at least 0.9, where 1 is the maximum; inactive = score below 0.9.

These compounds were tested on Cyclin D1 (CCND1), CCND1 (gene 595) (assay: LTEA_HepaRG_CCND1: Life Technologies and Expression Analysis (LTEA) Assay for Cyclin D1 (CCND1) using HepaRG (AID 2283451;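 as to AC50: differentiated human HepaRG liver cells in serum-free induction medium; TaqMan qRT-PCR transcript level normalised to ACTB GAPDH and POLR2A housekeeping genes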)). Conditions: mRNA level, 48 h; actives raise or lower the signal.
How it was run: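 Expression of CCND1 was quantified by qRT-PCR on Fluidigm arrays using ACTB, GAPDH and POLR2A as reference genes. HepaRG cultures, plated 48 h beforehand, were dosed for 48 h at up to 100 uM (half-log, 8 points) in 0.5% DMSO.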
For `CC(C)=CCC/C(C)=C\CO`, the outcome was “inactive”.
With `Oc1ccc2c(c1)-c1ccccc1C2` the outcome was “inactive”.
With `CCOCCOCCOCCO` the outcome was “inactive”.
`On1ccccc1=S` was tested, and the outcome was “inactive”.
For `CC[C@H]1OC(=O)[C@H](C)[C@@H](O[C@H]2C[C@@](C)(OC)[C@@H](O)[C@H](C)O2)[C@H](C)[C@@H](O[C@@H]2O[C@H](C)C[C@H](N(C)C)[C@H]2O)[C@](C)(O)C[C@@H](C)C(=O)[C@H](C)[C@@H](O)[C@]1(C)O`, the outcome was “inactive”.
In the case of `O=C1CCC(N2C(=O)c3ccccc3C2=O)C(=O)N1` (stereo not given), the outcome is reported as “inactive”.
In the case of `CC(C)=CCCC(C)CCO` (stereo not given), the outcome is reported as “inactive”.
With `CCc1cc(SCc2sc(-c3ccc(C(F)(F)F)cc3)nc2CN2CCN(c3ccc(OC)cc3)CC2)ccc1OCC(=O)O` the AC50 was 93.4 µM (active).
For `Cc1ccc(S(=O)(=O)O)cc1C`, the outcome was “inactive”.
With `CCCCCCCCCCCCc1ccccc1` the outcome was “inactive”.
For `O=C(O)CC(O)C(=O)O` (stereo not given), the outcome was “inactive”.
With `C=CCCCCCCCCC(=O)O` the outcome was “inactive”.
For `CCOCCO`, the outcome was “inactive”.
`CCNc1ccccc1` was tested, and the outcome was “inactive”.
`CCC(C)(C)C(=O)O[C@H]1C[C@@H](C)C=C2C=C[C@H](C)[C@H](CC[C@@H]3C[C@@H](O)CC(=O)O3)[C@H]21` was tested, and the outcome was “inactive”.
In the case of `CCCCC(CC)COC(=O)c1ccc(C(=O)OCC(CC)CCCC)cc1` (stereo not given), the outcome is reported as “inactive”.
In the case of `CCN(C(=O)c1cc(C)cc(OC[C@H](C)Nc2ccncc2)c1)C(C)C`, the outcome is reported as “inactive”.
With `CC(C)=CCC/C(C)=C/CO` the outcome was “inactive”.
In the case of `Cc1ccc(O)cc1`, the outcome is reported as “inactive”.
For `CN(C)c1ccc(N=NS(=O)(=O)O)cc1`, the outcome was “inactive”.
In the case of `Cc1[nH]cnc1C[C@H]1CCc2c(C)c3ccccc3n2C1=O`, the AC50 is reported as 79.7 µM (active).
`COC(=O)c1ccccc1O` was tested, and the outcome was “inactive”.
With `COC(=O)c1c(Cl)c(Cl)c(C(=O)OC)c(Cl)c1Cl` the outcome was “inactive”.
With `CC(C)=CCCC(C)=CC=O` the outcome was “inactive”.
For `CC(=O)c1ccc2c(c1)[C@H](NC(=O)c1ccc(F)cc1)[C@@H](O)C(C)(C)O2`, the outcome was “inactive”.
With `COc1cccc(-c2ccc(/C=C\CN3CCCCCC3)cc2Cl)c1` the AC50 was 72.2 µM (active).
For `COC(=O)CC(=O)OC`, the outcome was “inactive”.
In the case of `Cc1c(-c2cccnc2)c2ccccc2n1CCCCC(=O)O`, the outcome is reported as “inactive”.
In the case of `NC(=O)NO`, the outcome is reported as “inactive”.
In the case of `CC[C@H](C)C(=O)O[C@H]1C[C@@H](C)C=C2C=C[C@H](C)[C@H](CC[C@@H]3C[C@@H](O)CC(=O)O3)[C@H]21`, the outcome is reported as “inactive”.

The compounds below were run on catalase (CAT), CAT (gene 847) (assay: LTEA_HepaRG_CAT: Life Technologies and Expression Analysis (LTEA) Assay for catalase (CAT) using HepaRG (AID 2283452;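 as to AC50: TaqMan qRT-PCR signal normalized to ACTB GAPDH and POLR2A housekeeping genes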)). Conditions: mRNA level, 48 h; actives raise or lower the signal.
How it was run: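 Differentiated HepaRG cells in serum-free induction medium were dosed 48 h in duplicate, eight half-log concentrations from 100 uM in 0.5% DMSO. Transcript measured by TaqMan qRT-PCR, normalised to ACTB/GAPDH/POLR2A, fitted bidirectionally against DMSO.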
In the case of `CC(C)=CCC/C(C)=C\CO`, the outcome is reported as “inactive”.
For `Oc1ccc2c(c1)-c1ccccc1C2`, the outcome was “inactive”.
In the case of `CCOCCOCCOCCO`, the outcome is reported as “inactive”.
With `On1ccccc1=S` the outcome was “inactive”.
With `CC[C@H]1OC(=O)[C@H](C)[C@@H](O[C@H]2C[C@@](C)(OC)[C@@H](O)[C@H](C)O2)[C@H](C)[C@@H](O[C@@H]2O[C@H](C)C[C@H](N(C)C)[C@H]2O)[C@](C)(O)C[C@@H](C)C(=O)[C@H](C)[C@@H](O)[C@]1(C)O` the outcome was “inactive”.
In the case of `O=C1CCC(N2C(=O)c3ccccc3C2=O)C(=O)N1` (stereo not given), the outcome is reported as “inactive”.
For `CC(C)=CCCC(C)CCO` (stereo not given), the outcome was “inactive”.
For `CCc1cc(SCc2sc(-c3ccc(C(F)(F)F)cc3)nc2CN2CCN(c3ccc(OC)cc3)CC2)ccc1OCC(=O)O`, the AC50 was 93.7 µM (active).
`Cc1ccc(S(=O)(=O)O)cc1C` was tested, and the outcome was “inactive”.
For `CCCCCCCCCCCCc1ccccc1`, the outcome was “inactive”.
`O=C(O)CC(O)C(=O)O` (stereo not given) was tested, and the outcome was “inactive”.
For `C=CCCCCCCCCC(=O)O`, the outcome was “inactive”.
With `CCOCCO` the outcome was “inactive”.
With `CCNc1ccccc1` the outcome was “inactive”.
In the case of `CCC(C)(C)C(=O)O[C@H]1C[C@@H](C)C=C2C=C[C@H](C)[C@H](CC[C@@H]3C[C@@H](O)CC(=O)O3)[C@H]21`, the outcome is reported as “inactive”.
`CCCCC(CC)COC(=O)c1ccc(C(=O)OCC(CC)CCCC)cc1` (stereo not given) was tested, and the outcome was “inactive”.
For `CCN(C(=O)c1cc(C)cc(OC[C@H](C)Nc2ccncc2)c1)C(C)C`, the AC50 was 33.8 µM (active).
In the case of `CC(C)=CCC/C(C)=C/CO`, the outcome is reported as “inactive”.
With `Cc1ccc(O)cc1` the outcome was “inactive”.
`CN(C)c1ccc(N=NS(=O)(=O)O)cc1` was tested, and the outcome was “inactive”.
In the case of `Cc1[nH]cnc1C[C@H]1CCc2c(C)c3ccccc3n2C1=O`, the AC50 is reported as 24.3 µM (active).
With `COC(=O)c1ccccc1O` the outcome was “inactive”.
`COC(=O)c1c(Cl)c(Cl)c(C(=O)OC)c(Cl)c1Cl` was tested, and the outcome was “inactive”.
`CC(C)=CCCC(C)=CC=O` was tested, and the outcome was “inactive”.
`CC(=O)c1ccc2c(c1)[C@H](NC(=O)c1ccc(F)cc1)[C@@H](O)C(C)(C)O2` was tested, and the outcome was “inactive”.
For `COc1cccc(-c2ccc(/C=C\CN3CCCCCC3)cc2Cl)c1`, the AC50 was 69.7 µM (active).
With `COC(=O)CC(=O)OC` the outcome was “inactive”.
For `Cc1c(-c2cccnc2)c2ccccc2n1CCCCC(=O)O`, the outcome was “inactive”.
In the case of `NC(=O)NO`, the outcome is reported as “inactive”.
In the case of `CC[C@H](C)C(=O)O[C@H]1C[C@@H](C)C=C2C=C[C@H](C)[C@H](CC[C@@H]3C[C@@H](O)CC(=O)O3)[C@H]21`, the outcome is reported as “inactive”.

The compounds below were run on flavin-containing dimethylaniline monooxygenases 3 (FMO3), FMO3 (gene 2328) (assay: LTEA_HepaRG_FMO3: Life Technologies and Expression Analysis (LTEA) Assay for flavin-containing dimethylaniline monooxygenases 3 (FMO3) using HepaRG (AID 2283453;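 as to AC50: differentiated human HepaRG liver cells in serum-free induction medium; FMO3 transcript by TaqMan qRT-PCR normalized to ACTB GAPDH and POLR2A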)). Conditions: mRNA level, 48 h; actives raise or lower the signal.
How it was run: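 Eight-point concentration-response in serum-free HepaRG cultures (top 100 uM, 0.5% DMSO, 48 h). Read-out: FMO3 mRNA level normalized to three endogenous control genes, fitted bidirectionally versus vehicle.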
`CC(C)=CCC/C(C)=C\CO` was tested, and the outcome was “inactive”.
In the case of `Oc1ccc2c(c1)-c1ccccc1C2`, the outcome is reported as “inactive”.
For `CCOCCOCCOCCO`, the outcome was “inactive”.
With `On1ccccc1=S` the outcome was “inactive”.
`CC[C@H]1OC(=O)[C@H](C)[C@@H](O[C@H]2C[C@@](C)(OC)[C@@H](O)[C@H](C)O2)[C@H](C)[C@@H](O[C@@H]2O[C@H](C)C[C@H](N(C)C)[C@H]2O)[C@](C)(O)C[C@@H](C)C(=O)[C@H](C)[C@@H](O)[C@]1(C)O` was tested, and the outcome was “inactive”.
For `O=C1CCC(N2C(=O)c3ccccc3C2=O)C(=O)N1` (stereo not given), the outcome was “inactive”.
In the case of `CC(C)=CCCC(C)CCO` (stereo not given), the outcome is reported as “inactive”.
`CCc1cc(SCc2sc(-c3ccc(C(F)(F)F)cc3)nc2CN2CCN(c3ccc(OC)cc3)CC2)ccc1OCC(=O)O` was tested, and the AC50 was 5.55 µM (active).
For `Cc1ccc(S(=O)(=O)O)cc1C`, the outcome was “inactive”.
`CCCCCCCCCCCCc1ccccc1` was tested, and the outcome was “inactive”.
For `O=C(O)CC(O)C(=O)O` (stereo not given), the outcome was “inactive”.
With `C=CCCCCCCCCC(=O)O` the outcome was “inactive”.
In the case of `CCOCCO`, the outcome is reported as “inactive”.
With `CCNc1ccccc1` the outcome was “inactive”.
In the case of `CCC(C)(C)C(=O)O[C@H]1C[C@@H](C)C=C2C=C[C@H](C)[C@H](CC[C@@H]3C[C@@H](O)CC(=O)O3)[C@H]21`, the outcome is reported as “inactive”.
In the case of `CCCCC(CC)COC(=O)c1ccc(C(=O)OCC(CC)CCCC)cc1` (stereo not given), the outcome is reported as “inactive”.
With `CCN(C(=O)c1cc(C)cc(OC[C@H](C)Nc2ccncc2)c1)C(C)C` the AC50 was 50.7 µM (active).
`CC(C)=CCC/C(C)=C/CO` was tested, and the outcome was “inactive”.
`Cc1ccc(O)cc1` was tested, and the outcome was “inactive”.
In the case of `CN(C)c1ccc(N=NS(=O)(=O)O)cc1`, the outcome is reported as “inactive”.
In the case of `Cc1[nH]cnc1C[C@H]1CCc2c(C)c3ccccc3n2C1=O`, the AC50 is reported as 32 µM (active).
`COC(=O)c1ccccc1O` was tested, and the outcome was “inactive”.
For `COC(=O)c1c(Cl)c(Cl)c(C(=O)OC)c(Cl)c1Cl`, the outcome was “inactive”.
In the case of `CC(C)=CCCC(C)=CC=O`, the outcome is reported as “inactive”.
For `CC(=O)c1ccc2c(c1)[C@H](NC(=O)c1ccc(F)cc1)[C@@H](O)C(C)(C)O2`, the outcome was “inactive”.
In the case of `COc1cccc(-c2ccc(/C=C\CN3CCCCCC3)cc2Cl)c1`, the AC50 is reported as 68.8 µM (active).
`COC(=O)CC(=O)OC` was tested, and the outcome was “inactive”.
`Cc1c(-c2cccnc2)c2ccccc2n1CCCCC(=O)O` was tested, and the outcome was “inactive”.
In the case of `NC(=O)NO`, the outcome is reported as “inactive”.
For `CC[C@H](C)C(=O)O[C@H]1C[C@@H](C)C=C2C=C[C@H](C)[C@H](CC[C@@H]3C[C@@H](O)CC(=O)O3)[C@H]21`, the outcome was “inactive”.
